Among all 220,000 compounds or so, about 830 (0.38%) were called active.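 The calls were made as follows: active = compound inhibiting the enzyme by more than half at any dose during confirmatory dose-response retesting; inconclusive = strong single-dose inhibitors picked by rank but not retested; inactive = the rest.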 The list is a sample of the results. Measured potencies and affinities stand elsewhere.
Molecular target: Leucine aminopeptidase (Plasmodium falciparum (isolate 3D7)) (UniProt Q8IL11)
Assay: P. falciparum M17LAP inhibitors, primary screen, biochemical, fluorogenic H-Leu-NHMec substrate, 1536-well (AID 1619);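 also: plate controls were full reaction with DMSO carrier for no effect and no enzyme background for full effect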
Conditions: recombinant M17LAP, H-Leu-NHMec fluorogenic kinetic assay; at 30 µM; hits give high values

Sequence of Leucine aminopeptidase (Plasmodium falciparum (isolate 3D7)) (Q8IL11 whole entry, looked up): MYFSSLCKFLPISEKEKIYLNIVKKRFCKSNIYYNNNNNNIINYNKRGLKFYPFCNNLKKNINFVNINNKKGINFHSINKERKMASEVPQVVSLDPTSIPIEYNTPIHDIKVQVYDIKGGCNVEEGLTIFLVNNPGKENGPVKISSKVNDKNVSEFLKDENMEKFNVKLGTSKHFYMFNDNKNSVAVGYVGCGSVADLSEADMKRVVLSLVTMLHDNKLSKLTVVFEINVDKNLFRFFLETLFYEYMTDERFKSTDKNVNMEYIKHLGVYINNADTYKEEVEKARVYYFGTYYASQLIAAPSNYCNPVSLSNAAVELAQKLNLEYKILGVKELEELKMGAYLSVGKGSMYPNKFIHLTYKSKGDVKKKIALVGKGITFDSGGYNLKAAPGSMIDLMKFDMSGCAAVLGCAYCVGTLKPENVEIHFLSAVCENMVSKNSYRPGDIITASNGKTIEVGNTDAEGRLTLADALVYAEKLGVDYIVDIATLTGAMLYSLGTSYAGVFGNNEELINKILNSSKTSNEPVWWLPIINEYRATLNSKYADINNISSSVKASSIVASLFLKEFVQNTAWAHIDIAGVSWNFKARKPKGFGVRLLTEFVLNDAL

inhibition, inactive:
C=CCNS(=O)(=O)c1nc(C)c(Cl)c(C)c1C#N 9.01%, CC(Sc1ncc(C#N)c(N)n1)C(=O)Nc1ccccc1 (stereo unspecified) 9.93%, CCc1nnc(NS(=O)(=O)c2ccc(N/C=C\C(=O)c3ccc4ccccc4c3)cc2)s1 12.1%, CCc1nnc(NS(=O)(=O)c2ccc(NC(=S)NC(=O)/C=C/c3ccc(OC)cc3)cc2)s1 40.7%, CCc1nnc(NS(=O)(=O)c2ccc(NC(=O)COc3ccc(Cl)c(C)c3)cc2)s1 52.7%, CCc1nnc(NS(=O)(=O)c2ccc(NC(=S)NC(=O)/C=C/c3ccc(F)cc3)cc2)s1 53%, CCc1nnc(NS(=O)(=O)c2ccc(NC(=O)/C=C/c3ccccc3Cl)cc2)s1 1.04%, CCc1nnc(NS(=O)(=O)c2ccc(NC(=S)NC(=O)/C=C/c3ccccc3)cc2)s1 23.5%, CCc1nnc(NS(=O)(=O)c2ccc(NC(=O)c3cccc4ccccc34)cc2)s1 15%, CCc1nnc(NS(=O)(=O)c2ccc(NC(=O)OC)cc2)s1 6.85%, Cc1ccc(Nc2nnc(SCC(=O)NCCN3C(=O)CSC3=O)s2)cc1C 54.4%, O=C(NCCc1c[nH]c2ccccc12)c1c(Cl)nc2sccn12 -3.3%, O=C(NCc1ccncc1)c1cn(-c2ccccc2)nc1-c1cccnc1 9.29%, CCOC(=O)Cc1nnc(Nc2ccc(C)cc2C)c2ccccc12 -12.3%, CC(C)CCNC(=O)C1CCC(=O)N1C(C)C (stereo unspecified) -2.71%, N#CCCN(CC(=O)O)S(=O)(=O)c1ccccc1 -11.6%, CCc1ccc(C(=O)Nc2nnn(CC)n2)cc1 10.2%, C1CCCCCC2(CCCCC1)OCC(CN1CCOCC1)O2 (stereo unspecified) 1.36%, Cc1c(C(=O)c2ccccc2)c2ccccn2c1CCc1ccccn1 5.7%, O=C(CN1NS(=O)(=O)c2ccccc2C1=O)Nc1ccccc1OC(F)F 43.5%, N#Cc1cccc(NC(=O)COC(=O)c2cccc(N3C(=O)c4ccccc4C3=O)c2)c1 8.44%, CC1(c2ccccc2)NC(=O)N(CC(=O)Nc2cccc(C#N)c2)C1=O (stereo unspecified) -4.04%, CCCCc1ccc(NC(=O)CN2NS(=O)(=O)c3ccccc3C2=O)cc1 52.6%, O=C1CSC(c2cccnc2)N1c1ccc(F)cc1 (stereo unspecified) 9.53%, CC(=O)Nc1ccc(CN2CCCC(CO)(Cc3ccccc3C)C2)cc1 (stereo unspecified) -0.77%, Nc1nc2n(n1)C(c1ccco1)CC(c1ccc(Cl)cc1)N2 (stereo unspecified) -19.4%, Cc1cccc(OC(=O)C2C(c3ccccc3)C(C(=O)O)C2c2ccccc2)c1 (stereo unspecified) 33.4%, COc1ccc(/C=C2/SC(=O)NC2=O)cc1 25.1%, Nc1c(-c2cccc(Cl)c2)cnn1-c1cccc(C(F)(F)F)c1 5.43%, CCOc1ccc(NC(=O)C2C3CCC4C(CCC32)C4(Cl)Cl)cc1 (stereo unspecified) 9.32%, C=C1C(C(=O)Nc2ccc(OCC)cc2)C1C(=O)Nc1ccc(OCC)cc1 (stereo unspecified) -7.51%, COc1ccc(OC)c(NC(=O)C2CCCCC2)c1 5.19%, COc1ccc(OC)c(NC(=O)C2CCCC2)c1 -9.43%, CC(=O)NC(=O)NC1OC(=O)C(Cl)=C1Cl (stereo unspecified) 4.19%, Cn1nc(C(=O)NCCOc2ccccc2)c2ccccc2c1=O -0.35%, CCOC(=O)C(CSCC(=O)c1ccc(Cl)cc1)NC(=O)OC(C)(C)C (stereo unspecified) 25.7%, CCOC(=O)CSCC(NC(=O)OC(C)(C)C)C(=O)OCC (stereo unspecified) 0.56%, CCN(CC)S(=O)(=O)c1ccc(N)cc1 11.4%, CCCSc1ccc(C(=O)Nc2ccc(Cl)cc2)cn1 -6.5%, COc1ccc(-n2c(C)cc(/C=C(\C#N)C(=O)NCc3ccco3)c2C)cc1 -8.8%, Cc1cc(/C=C(\C#N)C(=O)NCc2ccco2)c(C)n1-c1cccnc1 20.4%, Cc1ccc(-n2c(Cc3cccn3C)nnc2SCC(=O)NCc2ccco2)cc1 20.7%, Cc1ccc(Cn2ccc(C3CC3)n2)cc1 -1.75%, COC(=O)C1=C(O)C2(C(=O)O)CC(C(=O)OC)=C(O)C(C(=O)O)(C1)C2 -3.67%, CC(=O)NC1(C(=O)O)CCCC1 9.39%, Cc1ccc(S(=O)(=O)NCCCCCC(=O)Nc2ccccc2)cc1 3.08%, CCN1C(=O)/C(=C2/C=Cc3ccccc3N2CC)SC1=S -0.63%, Cc1[nH]nc2c1C(c1ccsc1)C(C#N)=C(N)O2 (stereo unspecified) 29.4%, CC(C)(C)c1[nH]nc2c1C(c1cccnc1)C(C#N)=C(N)O2 (stereo unspecified) 5.24%, N#CC1=C(N)Oc2n[nH]c(-c3ccccc3)c2C1c1ccncc1 (stereo unspecified) 62.5%, CCc1[nH]nc2c1C(c1cccnc1)C(C#N)=C(N)O2 (stereo unspecified) 11.3%, CCCc1[nH]nc2c1C(c1ccsc1)C(C#N)=C(N)O2 (stereo unspecified) 2.74%, CCCc1[nH]nc2c1C(c1ccncc1)C(C#N)=C(N)O2 (stereo unspecified) 30.1%, Cc1[nH]nc2c1C(CC(C)C)C(C#N)=C(N)O2 (stereo unspecified) 14.9%, CC(C)CC1C(C#N)=C(N)Oc2n[nH]c(-c3cccs3)c21 (stereo unspecified) 73.3%, CO/N=C/NC(=O)c1c(OC)ccnc1Oc1ccccc1 6.63%, CSCCC(NC(=O)c1ccc([N+](=O)[O-])cc1Cl)C(=O)OCC(=O)N(C)C (stereo unspecified) -3.36%, O=C(Nc1ccccc1C(=O)N1CCOCC1)C1CCCO1 (stereo unspecified) -7.06%, CC(C)c1[nH]nc2c1C(c1cccnc1)C(C#N)=C(N)O2 (stereo unspecified) 13.5%, CCCc1[nH]nc2c1C(Cc1ccccc1)C(C#N)=C(N)O2 (stereo unspecified) 28.5%, Cc1ccc(-c2ccc(C3C(C#N)=C(N)Oc4n[nH]c(C)c43)o2)cc1 (stereo unspecified) 15.7%, Cc1[nH]nc2c1C(CCc1ccccc1)C(C#N)=C(N)O2 (stereo unspecified) 68.1%, COC(=O)Cc1[nH]nc2c1C(c1ccc(O)c(OC)c1)C(C#N)=C(N)O2 (stereo unspecified) 17.1%, CCCc1[nH]nc2c1C(c1ccc(O)c(OC)c1)C(C#N)=C(N)O2 (stereo unspecified) 29.1%, Cc1ccc(C2C(C#N)=C(N)Oc3n[nH]c(C)c32)cc1 (stereo unspecified) 52.9%, CCCc1[nH]nc2c1C(c1cccnc1)C(C#N)=C(N)O2 (stereo unspecified) 9.46%, CC(C)NC(=O)/C=C/C(=O)O -17.6%, CCn1c(NCc2ccco2)nc2ccccc21 3.48%, Cc1cc(C)cc(OCC(=O)OCC(=O)c2ccc3c(c2)NC(=O)CO3)c1 -0.31%, O=C(CNC(=O)c1ccccc1)NCC(=O)OCc1ccccc1Cl -2.59%, O=C(CN(c1ccccc1)S(=O)(=O)c1ccc(F)cc1)NC1CCS(=O)(=O)C1 (stereo unspecified) 8.02%, CCOc1ccc(CC(=O)N2CCN=C2SCc2ccc([N+](=O)[O-])cc2)cc1 -3.75%, Cc1cc(C)c2cc(C(=O)N3CCC(Cc4ccccc4)CC3)[nH]c2c1 -4.41%, COC(=O)c1ccc(C(=O)OC)c(NC(=O)CSc2cccc[n+]2[O-])c1 -1.81%, Cc1ccc(-c2csc(/C(C#N)=C(\O)CCl)n2)cc1 6.37%, Cc1ccc(C2C(C#N)=C(N)Oc3nc(-c4ccccc4)[nH]c32)o1 (stereo unspecified) 94%, N#CC1=C(N)Oc2cc3ccccc3cc2C1c1cccnc1 (stereo unspecified) 0.21%, Cc1ccc(-c2c(C#N)c(N)nc3c2CCCC3)s1 9.55%, CC(=O)c1nn(-c2cccc(Cl)c2)cc1C(=O)c1ccco1 -0.97%, CC(=O)c1cc(Cl)ccc1OC(=O)c1ccco1 -7.24%, CN(C)CCNC(=O)C(c1ccccc1)c1ccccc1 4.43%, COc1cccc(C(=O)NNC(=O)C(=O)N2CCCCC2)c1 5.57%, O=C(Nc1cccc(C(=O)O)c1)/C(=C/c1ccc2c(c1)OCO2)NC(=O)c1cccc(Br)c1 51.7%, O=C(Nc1ccc(C(=O)O)cc1)/C(=C\c1ccc2c(c1)OCO2)NC(=O)c1ccc(Br)o1 12%, COCCn1nnnc1C(c1ccccc1OC)N1CCN(c2ccccc2F)CC1 (stereo unspecified) 0.44%, O=C(Cc1ccccc1)N1CCCC(c2nc(-c3ccc(S(=O)(=O)N4CCCC4)cc3)no2)C1 (stereo unspecified) 0.8%, O=C(O)CCn1cc(/C=C/C(=O)c2ccc(Cl)cc2)c(-c2cccc(Br)c2)n1 6.04%, O=C(O)CCn1cc(/C=C/C(=O)c2ccc(Cl)cc2)c(-c2ccc(Br)cc2)n1 31.8%, CN(C)c1ccc(/C=N/NC(N)=S)cc1[N+](=O)[O-] -6.38%, Nc1nonc1C(=O)N/N=C/c1cccc([N+](=O)[O-])c1 39.7%, CCCNS(=O)(=O)c1ccc(N2CCCC2=O)c([N+](=O)[O-])c1 -2.44%, CC(C)N(C(=O)C1CC(=O)OC12CCCCC2)C(C)C (stereo unspecified) -0.49%, CCC(=O)Nc1c(-c2ccc(OC)cc2)c(=O)c2ccccc2n1C 0.6%, Cc1ccc(NS(=O)(=O)Cc2ccccc2)nc1 -10.1%, O=S(=O)(Cc1ccccc1)Nc1ccc(Br)cn1 8.11%, Cc1nc2c(cc1C(=O)N/N=C/c1ccc(O)c(O)c1)c(=O)n(C)c(=O)n2C 13.8%
